Results as given in PubChem BioAssay (NCI).
The panel holds about 83,000 compounds, 20% with a hit somewhere; the sample as a whole holds those more often.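 96-well plates, one dose, 48 hours. Percent growth reported; active if below 10.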 Unmarked numbers belong to inactive results. Calls of active or inactive are those of the source.

Key:
Assay in all cases: NCI-60 one-dose screen, 48 h (100 = growth as untreated, 0 = no growth, -100 = all killed)
Conditions in all cases: 10 µM
HCT-15 colon = test system: HCT-15 colon
SNB-75 CNS = test system: SNB-75 CNS
SNB-19 CNS = test system: SNB-19 CNS
U251 CNS = test system: U251 CNS
PC-3 prostate = test system: PC-3 prostate
SK-MEL-5 melanoma = test system: SK-MEL-5 melanoma
UACC-62 melanoma = test system: UACC-62 melanoma
LOX IMVI melanoma = test system: LOX IMVI melanoma
SK-MEL-28 melanoma = test system: SK-MEL-28 melanoma

| Structure (SMILES) | growth (HCT-15 colon) [%] | growth (SNB-75 CNS) [%] | growth (SNB-19 CNS) [%] | growth (U251 CNS) | growth (PC-3 prostate) [%] | growth (SK-MEL-5 melanoma) [%] | growth (UACC-62 melanoma) [%] | growth (LOX IMVI melanoma) | growth (SK-MEL-28 melanoma) [%] |
| --- | --- | --- | --- | --- | --- | --- | --- | --- | --- |
| COc1ccc(-c2c(N)c(=O)n(C)c3ccccc23)cc1 | 49.7 | 75.4 | 62.1 | 47.8% | 46.9 | 57.7 | 38.1 | 45.9% | 86.5 |
| COc1ccc(C(=O)CSc2nnc(-c3c[nH]c4ccccc34)n2-c2ccccc2)cc1 | 73.3 | 15 | 29.8 | 34.4% | 50.3 | 81.3 | 25.8 | 43.5% | 49.7 |
| O=C1Nc2ccc(F)cc2/C1=C/c1cccc(OCc2ccccn2)c1 | 10.5 | 116 | 52.3 | 7.32% (active) | 36.6 | 31.1 | 26.5 | 1.13% (active) | 65.3 |
| CC(C)c1ccc(C(=O)Nc2sc3c(c2C(N)=O)CCC(=O)C3=O)cc1 | 71.5 | 98.2 | 97.4 | 92.6% | 82.8 | 99.1 | 94.3 | 82.7% | 110 |
